Assay outcomes: PubChem, National Center for Advancing Translational Sciences (NCATS)
KDM5B inhibitor: inhibitors of human KDM5B histone demethylase; Potency, µM (series often up to 57.7 µM), usual class: inhibitors; actives 2.6% (n = 220,000); KDM5B demethylase, FDH-coupled NADH fluorescence (FDH is formaldehyde dehydrogenase); AID 1347165; also: nearly all actives have a fitted effect of over 70% in size
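Here, H3K4me3 peptide (12.5 µM in substrate mix) is demethylated by KDM5BΔAP, 200 nM final, after 10 min compound exposure. Formaldehyde product is coupled through FDH (0.25 U/mL in mix) to NADH fluorescence; 30-min ΔRFU feeds dose-response curves.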
IP6K1 inhibitor: blocks human inositol hexakisphosphate kinase 1. activity change, % (series mostly up to about 58 µM). AID 1645851. IP6K1 kinase, ADP-Glo luminescence, 2 h; active compounds read low. actives 0.81% (n = 140,000). Q92551; in the data active = activity change below about -25%
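ADP-Glo luminescence measures ADP made by human IP6K1 during a 2 h RT reaction with ATP/IP6 (mix at 1.3 mM/130 uM); top library doses 57.5 and 19.1 uM final.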
SNCA expr inhib: SNCA gene expression inhibition. AID 1671194. HEK-293 SNCA-luciferase knock-in, luminescence, 24 h. Potency, µM (top dose mostly 57.2 µM), most hits filed as inhibitors. actives 0.17% (n = 140,000); also: nearly all actives have a fitted effect of over 45% in size
HEK293 viab: reduces viability of HEK-293 SNCA reporter cells; HEK-293-SNCA-luc viability, GF-AFC fluorescence, 24 h; Potency, µM (top dose mostly 57.1 µM), most hits filed as cytotoxic; actives 0.12% (n = 150,000); also: nearly all actives have a fitted effect of over 30% in size
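Cytotoxicity counterscreen: after 24 h compound treatment of genome-edited SNCA-luciferase HEK-293 cells, live-cell protease substrate GF-AFC read by fluorescence after 30 min; activity scaled between DMSO (0%) and medium-only (-100%), curves Hill-fitted.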
A number is an active result; – = inactive; ? = inconclusive; · = not tested or not shown; ! = not active in a repeat; [ ] = remark or other dose. Shown are actives, neighbours in structure and some others; about 2.8% of the full set was active somewhere. Unless noted, calls follow the shape of the dose curve; as a rule, active = well fitted curve in the direction sought with a large enough effect; inconclusive = small, poorly fitted or top-dose-only effect, or another doubt; inactive = no such curve, though single readings can be large; an effect the other way counts as inactive or inconclusive.

SMILES	KDM5B inhibitor	IP6K1 inhibitor	SNCA expr inhib	HEK293 viab
CC(C)c1nc(CNC(=O)c2ccc(NC3CCCCC3)nc2)no1	22µM	–	–	–
Cc1nn(CC(=O)NCc2ccc(F)cc2F)c(=O)c2nc(-c3ccccc3)sc12	31.6µM	–	–	–
COC(=O)[C@@H]1Cc2nc[nH]c2CN1Cc1ccc([N+](=O)[O-])cc1	28.2µM	–	–	–
C/C=C/c1ccc(OCC(O)CNCc2ccc(OC)cc2)c(OC)c1 (centres undefined)	–	·	·	·
CCOc1ccc(C(=O)N2CCC3(CC2)N=C(c2ccc(Cl)cc2)NO3)cc1	28µM	–	–	–
COc1ccccc1-c1nc(-c2c(C)noc2C)cc2cc(CN(C)C)oc12	35µM	–	–	–
Cc1ccc(C)c(-n2c(Cc3cc(=O)[nH]c(=O)[nH]3)nnc2SCC(=O)c2ccccc2)c1	–	·	·	·
CC(C(=O)NC(N)=O)N(C)Cc1ccc(C(=O)NC2CC2)cc1 (centres undefined)	–	·	·	·
CC(C)C[C@@H]1N[C@H](C(=O)NCCN(C)C)Cc2cn(CC3CC3)c3cccc1c23	28µM	–	–	?
O=C(CCNc1c(-c2ccccc2)nc2cnccn12)NC1CCCC1	28µM	–	?	?
CCOC(=O)[C@@H]1[C@@H](O)C(=O)N(Cc2ccccc2)C12CCN(C(=O)/C=C/c1ccccc1)CC2	·	–	·	·
Cc1ccc(C#N)c(N2CCCC(c3n[nH]c(=O)n3-c3ccccc3)C2)n1 (centres undefined)	32µM	–	–	–
CC1CCCN(C(=O)c2cc3ccc4cccnc4c3[nH]2)C1 (centres undefined)	–	–	2.2µM	?
CCN(CC)S(=O)(=O)c1ccc(=O)n(Cc2cc(=O)oc3cc(C)ccc23)c1	–	·	·	·
CN(C(=O)Cc1ccc(F)cc1)C1CCCc2ccccc21 (centres undefined)	–	–	–	–
OCCC1CN(c2ccc(-c3nc(CCCc4ccccc4)no3)cn2)CCO1 (centres undefined)	20µM	–	–	–
CN1CCOc2c(C(=O)NCCC(N)=O)cc(-c3ccccc3OC(F)(F)F)cc21	40µM	–	–	–
O=C(N[C@H]1CC[C@H](Nc2nccc(-c3cccnc3)n2)C1)c1ccc(O)cc1	20µM	–	–	–
O=C(Cc1cccc(F)c1)NCC1COc2ncncc2C(=O)N1Cc1ccccc1 (centres undefined)	28µM	–	–	–
COc1ccc2[nH]c3c(c2c1)CCNC31CCN(Cc2scnc2C)CC1	?	–	–	–[12.5 µM]
CC1=C[C@@H](CO)[C@H](C(C)C)C[C@H]1Cc1nnc(-c2ccc(N(C)C)cc2)o1	32µM	–	–	–
O=C(NCc1ccc(F)c(F)c1)c1cn2cc(-c3ccc(C(F)(F)F)cc3)sc2n1	·	–	–	–
Cc1ccc(CN2CCN(c3nc4c(c(=O)[nH]c(=O)n4C)n3Cc3ccc(C)cc3)CC2)cc1	–	·	·	·
Cc1cc(O)c(C)c(C)c1O	–	–	–	–
CN1CCN(c2cc(=O)c3ccnc(NCc4ccccc4)c3o2)CC1	40µM	–	–	–
SMILES	KDM5B inhibitor	IP6K1 inhibitor	SNCA expr inhib	HEK293 viab
COc1ccccc1-c1cccc(C(=O)N2CCN(C(=O)c3ccc(C)cc3)CC2)c1	·	–	–	–[12.5 µM]
Cn1nc(C(=O)NC2CCc3nn(CC4CC4)c(=O)n3CC2)c2ccccc21 (centres undefined)	28µM	–	–	–
COc1nccnc1NC1CCN(C(=O)c2cnccn2)CC1	?	–	–	–
Cc1ccc2c(C(=O)N3CCN(CC(C)C)CC3)cc(NC(=O)C3CCC3)cc2n1	22.4µM	–	–	–
COc1ccccc1CNC(=O)c1cc(-c2ccccc2F)nc2c1cnn2C	·	–	·	·
Cc1nn2c(c1-c1ccccc1-c1ccccc1)N(Cc1ccc(O)cc1)CCC2	28µM	–	?	?
COCc1ccc2c(c1)c(OC(C)(C)C(=O)N1CCOCC1)nn2Cc1cccc(OC)c1	?	–	–	–
Fc1ccc2nc(CO[C@H]3CN(Cc4ccc5ccccc5n4)C[C@H]3F)[nH]c2c1	35µM	–	–	–
CCCOC1CCCN(C(=O)c2ccc3nc(-c4ccc(F)cc4)cn3c2)C1 (centres undefined)	28µM	–	–	–
C=CCn1c(SCc2ccc(Cl)cc2)nc2c1c(=O)n(C)c(=O)n2C	–	·	·	·
Cc1c(-c2ccccc2F)[nH]c2ccc(CNC(=O)C3CCNC3)cc12 (centres undefined)	28µM	–	–	–
Cc1cc(NCc2cncn2CC(C)C)n2nc(C)cc2n1	?	–	–	–
Cc1c(-c2ccc(F)cc2)[nH]c2ccc(CNC(=O)[C@@H]3CCCO3)cc12	28µM	–	–	–
O=C(Nc1ccc(Cl)c(Cl)c1)c1cc2n(n1)CC(c1ccc(Cl)cc1)OC2 (centres undefined)	28.2µM	–	–	–
COCc1cn2c(=O)n(C)cc(-c3ccc(OC)nc3)c2n1	–	–	–	–
Cc1nn(CCc2nnc(Nc3ccn(Cc4ccccc4Cl)n3)s2)cc1Br	–	·	·	·
Cc1nn(-c2ccccc2)c2c1C(C)N(C1CCN(C(=O)C3CCCC3)CC1)C2=O (centres undefined)	·	–	·	·
Cc1cccc(-n2nc(-c3c(C)nc4scc(CC(=O)N5CCOCC5)n4c3=O)cc2C)c1	28µM	–	–	–
Cc1ccc(C(=O)N2CCC(Oc3ncccc3C(=O)N3CCCCC3)C2)cc1C (centres undefined)	28.2µM	–	–	–
CC1(CCCCc2ccccc2)COc2ccc(C(=O)NCCN3CCOCC3)cc2N1 (centres undefined)	35µM	–	?	–
Cc1cnc(C(=O)N2CCCC(CCc3cccc(F)c3)C2)cn1 (centres undefined)	–	–	–	–
c1cnc2nc(-c3c[nH]c4ccccc34)[nH]c2c1	35.5µM!	–	–	–
O=C(O)CN1CCC(C(=O)O)CC1	–	·	·	·
COCc1ccc2c(c1)c(OC(C)(C)C(=O)NC(C)C)nn2Cc1cccc(OC)c1	35µM	–	–	–
O=C(NC1CCCC1)C1CCN(C(=O)c2ccc(-c3cccs3)cc2)CC1	·	–	·	·
SMILES	KDM5B inhibitor	IP6K1 inhibitor	SNCA expr inhib	HEK293 viab
CCOc1cc(/C=C2\C(=O)Nc3ccccc32)ccc1OC(F)F	–	·	·	·
Cc1nc2c(OCC(=O)OC(C)(C)C)cccn2c(=O)c1-c1cc(C)n(-c2ccc(Cl)cc2)n1	28.2µM	–	–	–
Cn1ncc2c(C(=O)NCC(F)F)cc(-c3cccc(F)c3)nc21	·	–	·	·
CCOc1ccc(-n2nc3ccc(NC(=O)Cc4ccccc4)cc3n2)cc1	?	–	28µM	28µM
COc1cccc(CN2Cc3nc(-c4cc(Cl)ccc4OC)ccc3OCC2=O)c1	35µM	–	–	–
COc1cncc(Nc2ncc(-c3cccc(N(C)C)c3)c3c2OCC3)c1	31.6µM	–	?	–
Cc1noc([C@@H](C)NC(=O)c2cccs2)c1C(=O)O	–	–	–	–
CS(=O)(=O)NCCC(=O)O	–	·	·	·
CN(Cc1ccc2nsnc2c1)C(=O)c1ccc(CCC(C)(C)O)cc1	?	–	–	–
CC(C(=O)N1CC(c2noc(COc3ccccc3)n2)C1)c1ccccc1 (centres undefined)	·	–	–	–
